Compounds with a hit are over-represented: about 5.6% of the library has one in this group of screens.
CtBP-E1A inh: qHTS Assay for Inhibitors of the CtBP/E1A Interaction; AlphaScreen GST-E1A/His-CtBP binding, 1536-well; active compounds read low; activity change, % (no concentration beside the values); 340,000 compounds, 0.49% hits; CtBP / adenovirus E1A interaction (AlphaScreen); in the data active = activity change below about -65%; inconclusive = mostly about -30% to -63%
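Steps: dispense buffer (Tris pH 8.0, NaCl 300 mM, TCEP 1 mM, BSA, Tween 20); add 5X protein mix (GST-E1A, His-CtBP, 125 nM each); pin 23 nL compound; 2 h at 37 °C, dark; add 5X beads (50 ug/mL); 1 h; read.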
Six1-Eya2 inh: qHTS Assay for Inhibitors of the Six1/Eya2 Interaction; Homeobox protein SIX1 (Homo sapiens) + Protein phosphatase EYA2 (Homo sapiens), …; AlphaScreen GST-Six1/His-Eya2 binding, biochemical; active compounds read low; activity change, % (test concentration not listed); 360,000 compounds, 0.56% hits; in the data active = activity change below about -65%; inconclusive = mostly about -30% to -63%
Target sequence (O00167 whole entry, looked up): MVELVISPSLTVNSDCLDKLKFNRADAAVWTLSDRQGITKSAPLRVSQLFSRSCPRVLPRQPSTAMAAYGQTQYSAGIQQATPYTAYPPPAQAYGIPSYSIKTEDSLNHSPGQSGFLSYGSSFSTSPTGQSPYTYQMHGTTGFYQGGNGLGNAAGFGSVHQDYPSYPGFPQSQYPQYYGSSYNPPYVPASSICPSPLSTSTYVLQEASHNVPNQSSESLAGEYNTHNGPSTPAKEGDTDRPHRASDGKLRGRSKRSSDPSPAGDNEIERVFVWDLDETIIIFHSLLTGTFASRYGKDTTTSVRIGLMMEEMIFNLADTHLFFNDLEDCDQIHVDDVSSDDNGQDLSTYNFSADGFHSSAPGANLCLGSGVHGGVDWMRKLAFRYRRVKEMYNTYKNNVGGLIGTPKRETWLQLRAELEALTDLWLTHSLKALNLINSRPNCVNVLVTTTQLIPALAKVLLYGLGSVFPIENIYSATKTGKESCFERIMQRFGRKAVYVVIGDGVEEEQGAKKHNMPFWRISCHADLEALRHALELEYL
Target sequence (Q15475 whole entry, looked up): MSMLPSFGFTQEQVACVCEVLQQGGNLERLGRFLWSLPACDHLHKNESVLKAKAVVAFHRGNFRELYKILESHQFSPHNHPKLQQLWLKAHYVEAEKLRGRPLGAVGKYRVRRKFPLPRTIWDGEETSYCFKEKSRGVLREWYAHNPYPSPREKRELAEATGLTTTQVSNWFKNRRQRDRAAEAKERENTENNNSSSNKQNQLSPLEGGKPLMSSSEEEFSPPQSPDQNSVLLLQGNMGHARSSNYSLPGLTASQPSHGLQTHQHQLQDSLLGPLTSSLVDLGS
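AlphaScreen luminescence read after one hour at 37 °C in darkness. Pin-transferred compounds met GST-Six1 and His-Eya2 protein (5X stock 250 nM/500 nM) plus glutathione donor and Ni-chelate acceptor beads (5X, 50 ug/mL).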
Gal4-VP16 FLuc: VP16 counterscreen qHTS for inhibitors of ROR gamma transcriptional activity; Drosophila S2 Gal4-VP16 UAS-luciferase, luminescence, 20 h; Potency, µM (titrated, usually from 53.6 µM), for inactives: top-dose activity, negative = inhibition, usual class: inhibitors; AID 2546, 2010; 310,000 compounds, 3.5% hits;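 also: Gal4-VP16 expression switched on by copper sulfate through the metallothionein promoter; potency is read from the fitted curve at half-maximal effect; nearly all actives have a fitted effect of over 50% in size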
PKM2 activator: qHTS Assay for Activators of Human Muscle isoform 2 Pyruvate Kinase. Potency, µM (top dose mostly 57.5 µM), for the others: at the top dose activation, usual class: activators. Pyruvate kinase PKM (Homo sapiens), P14618. 260,000 compounds, 0.34% hits. purified PKM2, Kinase-Glo ATP luminescence, activation; response scale: 0% is enzyme alone, no compound; also: potency is read from the fitted curve at half-maximal effect; nearly all actives have a fitted effect of over 55% in size
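hPK-M2, >95% pure; 0.1 mM ADP / 0.5 mM PEP final; imidazole pH7.2 buffer w/ 7 mM MgCl2, 50 mM KCl; 1 h RT; Kinase-Glo lum. Intermediate enzyme activity for dual inhibitor/activator qHTS.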
RORg inh: qHTS for inhibitors of ROR gamma transcriptional activity; Drosophila S2 Gal4-RORgamma UAS-luciferase reporter, 20 h; Potency, µM (top dose mostly 53.6 µM), without a hit: top-dose activity change, negative = inhibition, hits mostly inhibitors; 310,000 compounds, 5.4% hits; AID 2551, 2010; Nuclear receptor ROR-gamma (Mus musculus), P51450; also: potency is read from the fitted curve at half-maximal effect; nearly all actives have a fitted effect of over 60% in size
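Using a luciferase readout, inhibitors were identified by reduced reporter activity in Drosophila cells coexpressing a copper-inducible Gal4–ROR gamma fusion and UAS-driven Photinus luciferase, incubated 20 hr after 700 uM copper sulfate.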
* hit, by the source's call; ! = not confirmed by another sample; [ ] = remark or other dose. Unless noted, calls follow the shape of the dose curve; as a rule, active = well fitted curve in the direction sought with a large enough effect; inconclusive = small, poorly fitted or top-dose-only effect, or another doubt; inactive = no such curve, though single readings can be large; an effect the other way counts as inactive or inconclusive. % is scaled to controls: 0 for no effect and ±100 for the full control effect.

Screening O=[N+]([O-])C(Br)Br returned Gal4-VP16 FLuc 11µM* and RORg inh 13µM*.
COc1ccc(C(=O)C2CCCN(Cc3cccc(C)n3)C2)c(OC)c1 (configuration not stated) was read as CtBP-E1A inh 6, Six1-Eya2 inh -5, Gal4-VP16 FLuc -22%, PKM2 activator -1% and RORg inh inconclusive.
For COc1ccc(OCCn2cc(/C=C(\C#N)C(=O)NCc3ccco3)c3ccccc32)cc1 the results were CtBP-E1A inh 1, Six1-Eya2 inh 4, Gal4-VP16 FLuc 3.5µM*, PKM2 activator 5% and RORg inh -41%.
`CCOc1ccc2cc(C#N)c(=O)oc2c1` gave Gal4-VP16 FLuc -3% and RORg inh 7%.
Screening CCCCC(=O)N/N=C/c1c(O)n(Cc2ccc(F)cc2)c(=O)[nH]c1=O returned CtBP-E1A inh inconclusive, Six1-Eya2 inh -68*, Gal4-VP16 FLuc -11%, PKM2 activator -1% and RORg inh -37%.
`CC[C@]12C=CCN3CC[C@@]4(c5ccc(OC)cc5N(C)[C@H]4[C@@](O)(C(=O)OC)[C@@H]1OC(C)=O)C32` (some centres not stated) gave Gal4-VP16 FLuc -6% and RORg inh 32%.
COc1ccc(C=O)cc1OC was read as Gal4-VP16 FLuc 7% and RORg inh 0%.
For CC(=O)O[C@H]1[C@H]2[C@@H](OC(=O)Cc3ccccc3)[C@@H](C)C[C@]2(OC(C)=O)C(=O)/C(C)=C/[C@@H]2[C@H](CC[C@@]13CO3)C2(C)C the results were Gal4-VP16 FLuc 0% and RORg inh inconclusive.
CC(C)c1cccc(C(C)C)c1OCCn1ccnc1 was read as CtBP-E1A inh 0, Six1-Eya2 inh 20, Gal4-VP16 FLuc inconclusive, PKM2 activator 3% and RORg inh 22µM*.
CNC(=O)Oc1cccc2ccccc12 was read as CtBP-E1A inh -8, Six1-Eya2 inh -8, Gal4-VP16 FLuc -7%, PKM2 activator 3% and RORg inh 2%.
For Cc1cc(C)cc(N2C(=O)NC(=O)/C(=C/c3cccn3-c3ccc(Cl)cc3)C2=O)c1 the results were CtBP-E1A inh 4, Six1-Eya2 inh -5, Gal4-VP16 FLuc 11µM*, PKM2 activator -14% and RORg inh 32µM*.
For CC(C)c1oc(=O)cc2c1[C@@H](O)[C@H]1OC(=O)[C@@]3(C)CC[C@@H](O)[C@@]2(C)C13 (some centres not stated) the results were CtBP-E1A inh -1, Six1-Eya2 inh 1, Gal4-VP16 FLuc 5µM*, PKM2 activator 5% and RORg inh 20µM*.
Screening C=C(C)CCl returned Gal4-VP16 FLuc 3% and RORg inh 2%.
`O=C(Cl)C(Cl)(Cl)Cl` gave Gal4-VP16 FLuc 2% and RORg inh -3%.
O=C(NN=Cc1ccc(N(CCCl)CCCl)cc1)c1cccc([N+](=O)[O-])c1 was read as CtBP-E1A inh -28 and Six1-Eya2 inh -17.
For CCCCOCCOP(=O)(OCCOCCCC)OCCOCCCC the results were Gal4-VP16 FLuc 7% and RORg inh 0%.
Cc1cccc(N=Nc2ccc(N(C)C)cc2)c1 was read as CtBP-E1A inh inconclusive, Six1-Eya2 inh -72*, Gal4-VP16 FLuc 13µM*, PKM2 activator -11% and RORg inh 7.9µM*.
`CCN1C[C@]2(COC)CC[C@H](O)[C@@]34[C@@H]5C[C@H]6[C@@H](OC)[C@H]5[C@](O)(C[C@@H]6OC)[C@@](O)([C@@H](OC)[C@H]23)[C@@H]14` gave Gal4-VP16 FLuc 6%[17 µM] and RORg inh -20%[16.9 µM].
CNC(C)[C@@H](O)c1ccc(O)cc1 (some centres not stated) was read as Gal4-VP16 FLuc -13% and RORg inh 15%.
Screening C/C(=N\NC(=O)c1ccccc1O)c1c(O)n(C2CCCCC2)c(=O)[nH]c1=O returned Six1-Eya2 inh 0, Gal4-VP16 FLuc 11µM* and RORg inh 5µM*.
`COC(=O)C1C(c2ccccc2)C2C(=O)c3c(OC)cc(OC)cc3O[C@@]12c1ccc(OC)cc1` (some centres not stated) gave Gal4-VP16 FLuc -10%[10 µM] and RORg inh 4%[10 µM].
`c1nc[n]([Sn]([CH]2CCCCC2)([CH]2CCCCC2)[CH]2CCCCC2)n1` gave Gal4-VP16 FLuc 22µM* and RORg inh inconclusive.
Screening CC(=O)Oc1ccc(/C=C/c2cc(OC(C)=O)cc(OC(C)=O)c2)cc1 returned Gal4-VP16 FLuc inconclusive and RORg inh 4µM*.
For O=C1c2cccc3cccc(c23)C(=O)N1CCN1CCN(C(=S)Nc2ccccc2)CC1 the results were CtBP-E1A inh 27, Six1-Eya2 inh -12, Gal4-VP16 FLuc inconclusive, PKM2 activator -10% and RORg inh 14µM*.
`CC(C)NS(=O)(=O)c1ccc(OCC(=O)N2CCN(Cc3ccc4c(c3)OCO4)CC2)c(Cl)c1` gave CtBP-E1A inh -3, Six1-Eya2 inh 0, Gal4-VP16 FLuc inconclusive, PKM2 activator -5% and RORg inh -24%.
For Cn1c(O)c(/C=N/NC(=O)c2ccncc2)c(=O)[nH]c1=S the results were Six1-Eya2 inh -14, Gal4-VP16 FLuc -1%, PKM2 activator 1% and RORg inh -3%.
C[C@@H]1O[C@@H](O[C@H]2C[C@@H](O)[C@@]3(CO)[C@H]4[C@H](O)C[C@]5(C)[C@@H](C6=CC(=O)OC6)CC[C@]5(O)[C@H]4CC[C@@]3(O)C2)[C@@H](O)[C@H](O)[C@H]1O was read as Gal4-VP16 FLuc -5% and RORg inh -21%[10 µM].
Screening [Hg+][c]1ccccc1 returned Gal4-VP16 FLuc 2.8µM* and RORg inh inconclusive.
For O=C(COc1ccccc1)N1CCN(CCN2C(=O)c3cccc4cccc(c34)C2=O)CC1 the results were Six1-Eya2 inh -12, Gal4-VP16 FLuc 1%, PKM2 activator -4% and RORg inh 12%.
COc1ccc(-c2nc3ccccc3c(=O)n2-c2nccs2)cc1 was read as CtBP-E1A inh -1, Six1-Eya2 inh 0, Gal4-VP16 FLuc inconclusive, PKM2 activator -14% and RORg inh 6.3µM*.
`Clc1ccccc1C(c1ccccc1)(c1ccccc1)n1cccn1` gave Gal4-VP16 FLuc 3% and RORg inh 2%.
CC1OC(=O)C(C(C)C)NC(=O)C(C(C)C)OC(=O)C(C(C)C)NC(=O)C(C)OC(=O)C(C(C)C)NC(=O)C(C(C)C)OC(=O)C(C(C)C)NC(=O)C(C)OC(=O)C(C(C)C)NC(=O)C(C(C)C)OC(=O)C(C(C)C)NC1=O (configuration not stated) was read as Gal4-VP16 FLuc 0.56µM* and RORg inh 0.25µM*.
